Inconclusive results are not listed. Calls of active or inactive are those of the source. Calls follow the shape of the dose curve; as a rule, active = well fitted cell-killing curve with a large enough effect; inconclusive = small, poorly fitted or top-dose-only effect; inactive = no such curve, though single readings can be large or run the other way.
Potency is read from the fitted curve at half-maximal effect.

A short description of this test: qHTS of pediatric cancer cell lines to identify multiple opportunities for drug repurposing: Primary screen for NB-EBc1 cells (AID 1347095). Particulars: NB-EBc1 neuroblastoma viability, CellTiter-Glo luminescence, 48 h; series mostly up to 46 µM; activity change, negative = cytotoxic: at the top concentration. An excerpt:
Drug repurposing or repositioning has been offered as a strategy for drug development in oncology programs. This approach has special potential for childhood cancers and other rare or orphan diseases, where the expected return on new drug development has been a disincentive to pharmaceuticals. […] In this project we exploit the poly-pharmacology of drugs to discover new indications via phenotypic screening of a panel of 19 well-characterized cell lines derived from solid tumors seen in children and adolescents. The goal is to identify approved drugs with previously unrecognized anticancer properties that has the potential to reveal new mechanisms and biological processes involved in carcinogenesis or drug resistance. We employed a titration-based paradigm (quantitative high-throughput screening or qHTS), where all compounds were tested at multiple concentrations for their effect on cell viability. Concentration-response curves (CRCs) were derived directly from the primary screen, and both potency and efficacy values were used to identify compounds with robust bioactivity profiles. We screened the NIH Chemical Genomics Center (NCGC) Pharmaceutical Collection (NPC) and Mechanism Interrogation Plate (MIPE) small molecule collections of approved and investigational compounds against these cell lines; and measured metabolically active cells after 48 hours of compound treatment as a proxy for cell viability. […] Assay Submitter: Nathalia J. Martinez, National Center for Advancing Translational Sciences, National Institutes of Health, Rockville, MD, USA; email: natalia.martinez@nih.gov Shen, M et al. Quantitative high-throughput phenotypic screening of pediatric cancer cell lines identifies multiple opportunities for drug repurposing. Oncotarget 2017 Dec 19;9(4):4758-4772. PMID 29435139.
The cells were obtained from University of North Carolina (UNC), Pediatric Preclinical Testing Program (PPT), and Coriell Institute (CI). qHTS cell viability assay: Cells were assayed in growth media at a density of 500-1,000 cells/well. Five microliters of cells were dispensed into 1,536-well, white, solid-bottom, TC-treated plates (Greiner Bio One) using a multidrop dispenser and incubated at 37 degrees C, 5% CO2, under a humidified atmosphere for 5 hours. Twenty-three nanoliters of compounds and controls (neutral control DMSO or positive control bortezomib at final concentration of 2.3 µM) were subsequently transferred by Kalypsys pintool. For primary screens, the MIPE collection was tested at 11-point dilutions (final concentrations range from 0.78 nM to 46 µM) and the NPC collection at 8-point dilutions (final concentrations range from 0.59 nM to 46 µM). Compounds tested in follow-up screens were assayed at 11-point dilutions. Cells were incubated for 48 hours, followed by addition of 3 µL of CellTiter-Glo (Promega). After a 15 min incubation at room temperature, samples were analyzed for luminescence intensity using a ViewLux High-throughput CCD imager equipped with clear filters.
(In general: In qHTS, concentration-response curves come from the screen itself.)
In the case of `CC(=O)OCC(=O)[C@@]1(O)CC[C@H]2[C@@H]3CCC4=CC(=O)C=C[C@]4(C)[C@@H]3[C@@H](O)C[C@@]21C`, the “activity change, negative = cytotoxic” value was 20.9% (inactive).

Regarding `CC(C)C[C@@H](N)[C@H](O)C(=O)N[C@H](C(=O)N[C@H](C(=O)N[C@@H](CC(=O)O)C(=O)O)C(C)C)C(C)C`, the “activity change, negative = cytotoxic” value was 11.3% (inactive).

For `CN(C)c1nc(Cc2ccc(NC(=O)c3ccc(C(F)(F)F)cc3)cc2)nc(N(C)C)c1CC(=O)O`, the “activity change, negative = cytotoxic” value is 21.4% (inactive).

As for `C=C1c2cccc(O)c2C(O)=C2C(=O)[C@@]3(O)C(O)=C(C(N)=O)C(=O)[C@@H](N(C)C)[C@@H]3[C@@H](O)[C@H]12`, the “activity change, negative = cytotoxic” value is 49.9% (inactive).

With `O=C1C(CCC(O)c2ccc(F)cc2)C(c2ccc(O)cc2)N1c1ccc(F)cc1` (stereo not given), the “activity change, negative = cytotoxic” value was 4.04% (inactive).

Regarding `CN1CCN2c3ncccc3Cc3ccccc3C2C1` (stereo not given), the “activity change, negative = cytotoxic” value is 2.54% (inactive).

Turning to `O=C(O)C1=CC(O)C(O)[C@H](O)C1` (stereo not given in full), the “activity change, negative = cytotoxic” value was 10.1% (inactive).

Regarding `COc1ccc(CCN(C)CCCOc2ccc(S(=O)(=O)c3[nH]c4ccccc4c3C(C)C)cc2)cc1OC`, the Potency was 20.9 µM (active).

As to `CCC(=C(CC)c1ccc(O)cc1)c1ccc(O)cc1`, the Potency was 5.9 µM (active).

In the case of `CN1c2ccccc2C(=O)N2CCc3c([nH]c4ccccc34)C21` (stereo not given), the “activity change, negative = cytotoxic” value was 3.4% (inactive).

Take `CS(=O)(=O)c1ccc(C2=C(c3ccccc3)C(=O)OC2)cc1`: the “activity change, negative = cytotoxic” value was 28.2% (inactive).

Regarding `O=C(c1ccc(F)c(F)c1Nc1ccc(I)cc1F)N1CC(O)([C@H]2CCCCN2)C1`, the Potency was 1.66 µM (active).

On to `Nc1ccn([C@@H]2O[C@H](CO)[C@@H](O)[C@H]2O)c(=O)n1`, for which the Potency was 33.2 µM (active).

With `C=CC(=O)Nc1cccc(Sc2nc(Nc3ccc(N4CCN(C)CC4)cc3)ncc2Cl)c1`, the Potency was 9.35 µM (active).

As to `COC(=O)Nc1ccc(-c2nc(N3CCOCC3)c3cnn(C4CCN(C(=O)OC)CC4)c3n2)cc1`, the Potency was 0.0083 µM (active).

With `CC(=O)O[C@]1(C(C)=O)CC[C@H]2[C@@H]3C=C(Cl)C4=CC(=O)[C@@H]5C[C@H]5[C@]4(C)[C@@H]3CC[C@@]21C`, the Potency is 16.6 µM (active).

As for `C=CC[N+]1([C@H]2C[C@H]3[C@@H]4CC[C@H]5C[C@H](O)[C@@H](N6CCOCC6)C[C@]5(C)[C@@H]4CC[C@]3(C)[C@H]2OC(C)=O)CCCC1`, the “activity change, negative = cytotoxic” value was 7.94% (inactive).

Regarding `OC[C@H]1O[C@@H](Oc2ccc(O)cc2)[C@H](O)[C@@H](O)[C@H]1O`, the “activity change, negative = cytotoxic” value was 4.66% (inactive).

As for `Cc1cnc(Nc2cccc(CN3CCOCC3)c2)nc1Nc1cccc(S(=O)(=O)NC(C)(C)C)c1`, the Potency is 4.18 µM (active).

With `CN1[C@H]2CC[C@H]1CC(OC(=O)c1c[nH]c3ccccc13)C2` (stereo not given in full), the “activity change, negative = cytotoxic” value was -1.85% (inactive).

On to `Cc1ccccc1C(C(=O)NC1CCCCC1)N(C(=O)CNc1ccc(C#N)cc1)c1cccc(F)c1` (stereo not given), for which the Potency was 23.5 µM (active).

Turning to `NC1(C(=O)N[C@@H](CCO)c2ccc(Cl)cc2)CCN(c2ncnc3[nH]ccc23)CC1`, the Potency is 5.26 µM (active).

With `C=C1[C@H](n2cnc3c(=O)[nH]c(N)nc32)C[C@H](O)[C@H]1CO`, the Potency is 2.09 µM (active).

On to `COC(=O)N1CCN(Cc2cccc(NC(=O)Nc3ccc(C)nc3)c2F)CC1`, for which the “activity change, negative = cytotoxic” value was -1.33% (inactive).

Turning to `Nc1ccc(-c2ccc3ncc4ccc(=O)n(-c5cccc(C(F)(F)F)c5)c4c3c2)cn1`, the Potency is 0.0118 µM (active).

Regarding `C[C@]12CCC3=C4CCC(=O)C=C4CC[C@@H]3[C@H]1CC[C@@]2(O)CC#N`, the “activity change, negative = cytotoxic” value was 20.7% (inactive).

For `O=c1cc(-c2ccc(O)c(O)c2)oc2cc(O)cc(O)c12`, the “activity change, negative = cytotoxic” value was 7.6% (inactive).

For the compound `NC(=O)c1noc([C@H](CCCC2CCCCC2)CC(=O)NO)n1`, the Potency was 20.9 µM (active).

Regarding `O=C(c1ccc(C(=O)N2CCC(N3CCCC3)CC2)c(Nc2ccccc2)c1)N1CCC(N2CCCC2)CC1`, the “activity change, negative = cytotoxic” value is 15.9% (inactive).

Consider `CN1CC(=O)NC1=NC(=O)Nc1cccc(Cl)c1`, for which the Potency is 20.9 µM (active).

Turning to `CC(C)(OCc1nn(Cc2ccccc2)c2ccccc12)C(=O)O`, the Potency is 11.8 µM (active).

Consider `CC(C)C[C@@H](C(=O)N[C@H](C(=O)OC1CCCC1)c1ccccc1)[C@H](O)C(=O)NO`, for which the Potency was 18.7 µM (active).

On to `C[C@@H](O[C@H]1OCCN(Cc2n[nH]c(=O)[nH]2)[C@@H]1c1ccc(F)cc1)c1cc(C(F)(F)F)cc(C(F)(F)F)c1`, for which the Potency is 23.5 µM (active).

Turning to `O=C(O)Cc1cccc(OCCCN(Cc2cccc(C(F)(F)F)c2Cl)CC(c2ccccc2)c2ccccc2)c1`, the Potency was 23.5 µM (active).

For `CC(O)=C(C#N)C(=O)Nc1ccc(C(F)(F)F)cc1`, the Potency was 4.18 µM (active).

On to `NCC1CCC(C(=O)O)CC1` (stereo not given), for which the “activity change, negative = cytotoxic” value was 19.8% (inactive).

`Cc1cn([C@@H]2C[C@@H](O)[C@H](CO)O2)c(=O)[nH]c1=O`: the “activity change, negative = cytotoxic” value is -4.9% (inactive).

For `Cc1cc(C(C)Nc2ccccc2)c2nc(N3CCOCC3)cc(=O)n2c1` (stereo not given), the “activity change, negative = cytotoxic” value is -6.21% (inactive).

For `COc1cc(Nc2nc3ccccc3nc2NS(=O)(=O)c2ccc(NC(=O)c3ccc(C)c(OC)c3)cc2)cc(OC)c1`, the Potency is 26.4 µM (active).

Take `CCCCn1c(=O)n(Cc2ccccc2F)c(=O)c2[nH]c(Cc3ccc(NC(C)=O)cc3)nc21`: the “activity change, negative = cytotoxic” value was -8.26% (inactive).

These data come from PubChem BioAssay (NCATS).
